The text below walks through data of PubChem BioAssay (NCATS).

The structures appear in SMILES notation. Records with an inconclusive call do not appear. Activity calls are given as the source filed them. Unless noted, calls come from the whole dose curve.

Assay [1] in a line: qHTS for Inhibitors of the Functional Ribonucleoprotein Complex (vRNP) of Lassa (LASV) Arenavirus: LASV Primary Screen - GLuc reporter signal (AID 1347082; calls by dose curve; tested in HEK293 reporter line; note: nearly all actives have a fitted effect of over 60% in size).
The target of assay [2] is Nucleoprotein (Lymphocytic choriomeningitis virus (strain Armstrong)) (UniProt P09992). Briefly: qHTS for Inhibitors of the Functional Ribonucleoprotein Complex (vRNP) of Lymphocytic Choriomeningitis Arenaviruses (LCMV): LCMV Primary Screen - GLuc reporter signal (AID 1347086). Note: nearly all actives have a fitted effect of over 70% in size.
Assay [3] in a line: qHTS for Inhibitors of the Functional Ribonucleoprotein Complex (vRNP) of Lassa (LASV) Arenavirus: Viability assay - alamar blue signal for LASV Primary Screen (AID 1347083; calls by dose curve; tested in HEK293 reporter line; note: nearly all actives have a fitted effect of over 80% in size). In general terms: In qHTS, concentration-response curves come from the screen itself.
A short description of assay [4]: qHTS for Inhibitors of the Functional Ribonucleoprotein Complex (vRNP) of Lymphocytic Choriomeningitis Arenaviruses (LCMV): Viability assay - alamar blue signal for LCMV Primary Screen (AID 1347085; calls by dose curve; tested in HEK293 reporter line; note: nearly all actives have a fitted effect of over 80% in size).
A short description of assay [5]: qHTS of pediatric cancer cell lines to identify multiple opportunities for drug repurposing: Primary screen for TC32 cells (AID 1347089; active = well fitted cell-killing curve with a large enough effect; note: nearly all actives have a fitted effect of over 60% in size). A digest of the protocol: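 A viability screen of TC32 cells was run over 48 h, with primary MIPE doses spanning 0.78 nM–46 µM and NPC doses 0.59 nM–46 µM. ATP luminescence (CellTiter-Glo) served as the read-out.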
The nature of assay [6]: qHTS of pediatric cancer cell lines to identify multiple opportunities for drug repurposing: Primary screen for DAOY cells (AID 1347090; active = well fitted cell-killing curve with a large enough effect; note: nearly all actives have a fitted effect of over 55% in size). A digest of the protocol: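 Eight- or eleven-point concentration series, 48 h treatment at 37 degrees C in growth media; readout CellTiter-Glo luminescence. Potency and efficacy were taken from the concentration-response curves.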
Potency is the fitted concentration of half-maximal effect.

Sequence of Nucleoprotein (Lymphocytic choriomeningitis virus (strain Armstrong)) (P09992 whole entry, looked up): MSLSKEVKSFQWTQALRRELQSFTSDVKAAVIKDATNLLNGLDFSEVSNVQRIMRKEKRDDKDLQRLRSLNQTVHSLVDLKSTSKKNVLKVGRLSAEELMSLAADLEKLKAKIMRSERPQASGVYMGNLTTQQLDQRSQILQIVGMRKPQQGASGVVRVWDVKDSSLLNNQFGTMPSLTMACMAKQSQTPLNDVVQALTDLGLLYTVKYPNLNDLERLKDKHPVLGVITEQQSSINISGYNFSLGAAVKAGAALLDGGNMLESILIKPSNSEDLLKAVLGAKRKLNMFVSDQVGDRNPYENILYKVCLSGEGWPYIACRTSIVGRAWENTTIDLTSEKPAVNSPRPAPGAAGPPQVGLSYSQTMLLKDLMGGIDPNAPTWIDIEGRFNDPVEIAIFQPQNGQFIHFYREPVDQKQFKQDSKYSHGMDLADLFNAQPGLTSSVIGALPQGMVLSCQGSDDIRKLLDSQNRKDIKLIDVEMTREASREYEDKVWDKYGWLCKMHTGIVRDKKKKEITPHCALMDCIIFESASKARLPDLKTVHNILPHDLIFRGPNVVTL

Take `O=S(=O)(N=Cc1c(O)ccc2ccccc12)c1cccs1`: the Potency entry in assay [1] and in assay [2] was “inactive” in each case.

On to `COc1c(Cl)cc2c([nH]c3cnccc32)c1NC(=O)c1cccnc1C`, for which the Potency entry in assay [1] and in assay [2] was “inactive” each time.

Take `CCCCc1nc2cc(C=CC(=O)NO)ccc2n1CCN(CC)CC`: the Potency in assay [3] is 6.85 µM (active); in assay [4], 7.69 µM (active).

Consider `CCN(CC)c1ccc(C(=C2C=CC(=[N+](CC)CC)C=C2)c2cc(S(=O)(=O)O)ccc2S(=O)(=O)[O-])cc1`, for which the Potency result in assay [1] and in assay [2] was “inactive” each time.

Consider `CCCS(=O)(=O)Nc1ccc(F)c(C(=O)c2c[nH]c3ncc(Cl)cc23)c1F`, for which the Potency was 12.2 µM (active) in assay [3] and 2.73 µM (active) in assay [4].

As to `O=C(c1ccc(Nc2nccc(-c3cc4ccccc4s3)n2)cc1)N1CCC(N2CCCC2)CC1`, the Potency in assay [3] is 21.7 µM (active).

`Cn1c(=O)c(F)c(Nc2ccc(I)cc2F)c2c(=O)n(C[C@@H](O)CO)cnc21`: in assay [3], the Potency was 4.85 µM (active).

As for `CN1CCN(c2cc(C(=O)Nc3ccc4c(c3)-c3c(c(C(N)=O)nn3-c3ccc(F)cc3)CC4)c(Cl)cn2)CC1`, the Potency in assay [3] was 2.73 µM (active).

With `Cc1cc(Nc2cc(N3CCN(C)CC3)nc(C=Cc3ccccc3)n2)n[nH]1`, the figures for the Potency in assay [3] and in assay [4] were 8.85 µM (active) and 31.4 µM (active), respectively.

On to `O=C1C(Cl)=C(NCCN2CCOCC2)C(=O)c2ncccc21`, for which the Potency in assay [3] is 34.3 µM (active).

Regarding `Cc1cc(-c2ccc(CC(=O)Nc3ccc(-c4cccnc4)cc3)cc2)ccn1`, the Potency in assay [3] was 19.3 µM (active).

Consider `CC=C1NC(=O)[C@H]2CSSCCC=C[C@H](CC(=O)N[C@H](C(C)C)C(=O)N2)OC(=O)[C@H](C(C)C)NC1=O`, for which the Potency in assay [3] and in assay [4] was 0.0968 µM (active) throughout.

As to `COc1ccc(N(C(=O)Oc2c(C)cccc2C)c2ccnc(Nc3ccc(N4CCN(C)CC4)cc3)n2)c(OC)c1`, the Potency result in assay [1], in assay [2] and in assay [5] was “inactive” throughout.

`CN(C)CCCNC(=O)c1ccc(-c2cc(O)c3ncccc3c2)cc1`: the values for the Potency in assay [3] and in assay [4] were 38.5 µM (active) and 19.3 µM (active), respectively.

In the case of `CN1CCN(c2ccc3nc(-c4c(N)c5c(F)cccc5[nH]c4=O)[nH]c3c2)CC1`, in assay [3], the Potency was 2.17 µM (active).

Consider `CCOc1cc(C(=O)Nc2ccc(Cl)c(-c3nc4ccccc4[nH]3)c2)cc(OCC)c1OCC`, for which the Potency in assay [3] is 17.2 µM (active).

`C[C@]1(CO)CN(c2cc(C(=O)Nc3ccc4c(c3)-c3c(c(C(N)=O)nn3-c3ccc(F)cc3)CC4)c(Cl)cn2)C[C@@]1(C)CO`: the Potency in assay [3] was 1.72 µM (active); in assay [4] it was 1.37 µM (active).

Consider `CC1(O)CC(c2nc(-c3ccc4ccc(-c5ccccc5)nc4c3)c3c(N)nccn23)C1` (stereo unspecified), for which the Potency is 5.44 µM (active) in assay [3] and 3.85 µM (active) in assay [4].

As to `N#Cc1ccc(COC[C@H]2O[C@@H](n3c(NCc4ccc(Cl)c(Cl)c4)nc4c(N)ncnc43)[C@@H](O)[C@@H]2O)cc1`, the Potency result in assay [1] and in assay [2] was “inactive” in each case.

As for `CNC(=O)c1cc(Oc2ccc(NC(=O)Nc3ccc(Cl)c(C(F)(F)F)c3)c(F)c2)ccn1`, the Potency result in assay [1] and in assay [2] was “inactive” in each case.

As to `CCn1c(-c2nonc2N)nc2c(C#CC(C)(C)O)ncc(OC[C@H]3CCCNC3)c21`, the Potency in assay [3] was 0.0611 µM (active); in assay [4], 0.153 µM (active).

On to `COC[C@H]1OC(=O)c2coc3c2[C@@]1(C)C1=C(C3=O)[C@@H]2CC[C@H](O)[C@@]2(C)C[C@@H]1OC(C)=O`, for which the Potency entry in assay [1] and in assay [5] was “inactive” in each case. In addition, the Potency in assay [6] was 14.8 µM (active).

Take `Nc1ccc(C(=O)c2cc3c(ccc4ccccc43)[nH]2)cc1`: in assay [3], the Potency was 17.2 µM (active).

Take `Cc1cc(Nc2cc(N3CCN(C)CC3)nc(Sc3ccc(NC(=O)C4CC4)cc3)n2)n[nH]1`: the Potency was 19.3 µM (active) in assay [3] and 38.5 µM (active) in assay [4].

On to `Fc1cc(-c2cccc3ncc(-c4cnn(C5CCNCC5)c4)nc23)cc(F)c1CN1CCOCC1`, for which, in assay [1], the Potency is 24.3 µM (active). Further, the Potency result in assay [2] was “inactive”.

`CC(C)OC(=O)C1=CN(C(=O)c2ccc(F)c(F)c2)CC(C)(C)c2c1[nH]c1ccccc21`: the Potency result in assay [1] and in assay [2] was “inactive” in each case.

In the case of `Nc1nc(Nc2ccc(S(N)(=O)=O)cc2)nn1C(=O)c1c(F)cccc1F`, the Potency in assay [3] is 24.3 µM (active).

In the case of `Cc1ccc(C(=O)Nc2ccc(CN3CCN(C)CC3)c(C(F)(F)F)c2)cc1C#Cc1cnc2cccnn12`, the Potency is 1.22 µM (active) in assay [3] and 3.43 µM (active) in assay [4].

Take `C#Cc1cccc(Nc2ncnc3cc(OC)c(OCCCCCCC(=O)NO)cc23)c1`: the Potency in assay [3] is 3.43 µM (active).

With `Nc1ccccc1NC(=O)c1ccc(CNC(=O)OCc2cccnc2)cc1`, the Potency in assay [3] was 12.2 µM (active).

On to `CC(C)(O)C=CC(=O)[C@](C)(O)[C@H]1[C@H](O)C[C@]2(C)[C@@H]3CC=C4[C@@H](C=C(O)C(=O)C4(C)C)[C@]3(C)C(=O)C[C@@]12C`, for which the Potency in assay [3] is 3.06 µM (active); in assay [4], 9.68 µM (active); in assay [2] it was 10.9 µM (active); in assay [5], 1.31 µM (active); in assay [6], 0.187 µM (active).
